In PubChem BioAssay (NCATS) one finds activation and Potency data, which are given here for 40 molecules.

Several values for one entry are separate records, joined by “and”; a condition that tells them apart may be missing. Identical values can stand only once. Records with an inconclusive call do not appear. A number with no mark means an inactive call. Activity calls are given as the source filed them. Calls follow the shape of the dose curve; as a rule, active = well fitted activation curve with a large enough effect; inconclusive = small, poorly fitted or top-dose-only effect; inactive = no such curve, though single readings can be large or run the other way.
Potency is read from the fitted curve at half-maximal effect.

Cellular tumor antigen p53 (Homo sapiens), sequence (P04637 whole entry, looked up): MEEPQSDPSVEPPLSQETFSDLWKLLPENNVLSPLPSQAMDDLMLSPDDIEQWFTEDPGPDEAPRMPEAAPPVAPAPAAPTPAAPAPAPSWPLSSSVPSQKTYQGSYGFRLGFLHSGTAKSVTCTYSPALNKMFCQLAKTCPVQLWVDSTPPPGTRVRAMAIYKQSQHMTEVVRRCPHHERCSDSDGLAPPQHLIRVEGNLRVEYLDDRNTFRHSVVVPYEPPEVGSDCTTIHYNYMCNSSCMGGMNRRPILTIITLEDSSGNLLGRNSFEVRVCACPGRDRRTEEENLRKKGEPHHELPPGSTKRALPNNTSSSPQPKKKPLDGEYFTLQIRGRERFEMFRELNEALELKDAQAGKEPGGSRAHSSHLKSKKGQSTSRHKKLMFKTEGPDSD

The experiment concerns the target Cellular tumor antigen p53 (Homo sapiens) (UniProt P04637). The experiment is described as follows: Primary qHTS for small molecule compounds that upregulate eGFP-tagged delta133p53alpha (in N-terminal) cells. (AID 2060322). Also: nearly all actives have a fitted effect of over 75% in size.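 As to activation: series mostly up to about 56 µM; 0% = DMSO vehicle and 100% = reference activator.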 The settings on record: NCI-H358 eGFP-delta133p53alpha fluorescence, 24 h; activation: stronger effect = higher value. In short, it runs like this: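 NCI-H358 cells pre-induced 24 h with 10 ng/ml doxycycline to express N-terminal eGFP-delta133p53alpha, then dosed 24 h at 37C without doxycycline; fixed, Hoechst-stained, GFP intensity by laser scanning cytometry, normalized to DMSO (0%) and 57.5 uM 5-azacytidine (100%).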
As to `C[N+](C)(C)CC(O)CC(=O)[O-]` (stereo not given), the activation is 7.53%.
Still for that read-out and setting: to `CCCCCCCCCCOc1cc2c(=O)c(C(=O)OCC)c[nH]c2cc1OCC` belongs -12.6%.
For `O=S(=O)(NCCNCC=Cc1ccc(Br)cc1)c1cccc2cnccc12`, the activation is -19.7%.
Same read-out and setting: with `C=CCNC(N)=S` the figure was -2.82%; with `COc1cc(/C=C/C(N)=O)cc(OC)c1OC`, -18.6%.
Still for that read-out and setting: with `O=C(/C=C/c1ccccc1)OCc1ccccc1` the figure was -23.2%; with `CN1[C@@H]2CC(OC(=O)[C@H](CO)c3ccccc3)C[C@H]1[C@@H]1O[C@@H]12` (stereo not given in full), -10.7%; with `CC(C)=CCOc1ccc(/C=C/C(=O)c2ccc(OCC=C(C)C)cc2OCC(=O)O)cc1`, -1.67%.
On to `CC[C@H]1OC(=O)[C@H](C)C(=O)[C@H](C)[C@@H](O[C@H]2O[C@H](C)C[C@H](N(C)C)[C@@H]2O)[C@](C)(OC)C[C@@H](C)C(=O)[C@H](C)[C@H]2N(CCCCn3cnc(-c4cccnc4)c3)C(=O)O[C@]12C`, for which the activation was 1.46%.
`CN(N=O)C(=O)N[C@H]1C(O)OC(CO)[C@@H](O)[C@H]1O` (stereo not given in full): the activation was 25.8%.
Regarding `CC(=O)NC(=O)c1ccccc1O`, the activation was 1.69%.
The same measure, in the same setting: with `Cc1c(C(=O)O)c(O)cc2c1C(=O)c1c(O)c([C@@H]3O[C@H](CO)[C@@H](O)[C@H](O)[C@H]3O)c(O)c(O)c1C2=O` the figure was -4.18%.
For the molecule `CC(C)=CCC/C(C)=C/CC/C(C)=C/C(=O)OCC(=O)[C@@]1(O)CC[C@H]2[C@@H]3CCC4=CC(=O)C=C[C@]4(C)[C@H]3[C@@H](O)C[C@@]21C`, the activation was -21.8%.
Same read-out and setting: to `NC(=O)NS(=O)(=O)c1ccc(Cl)cc1` belongs 1.69%; to `CC(C)(C)NCC(O)COc1ccc(NC(=O)NC2CCCCC2)cc1` (stereo not given), 5.08%; to `CCCCCCOc1ccccc1C(N)=O`, 8.47%.
On the same count and under the same terms, with `CCCCCCCCOc1ccc(C(=O)c2ccccc2)c(O)c1` the figure was -2.82%; with `CCOC(=O)Oc1ccc(CCNC(=O)[C@H](CCSC)NC(C)=O)cc1OC(=O)OCC`, 16.4%; with `Oc1cccc(O)c1`, -16.4%.
As for `O=C(O)C1(C(=O)O)CCC1.[NH2-].[NH2-].[Pt+2]`, the activation is 0.565%.
As for `CC(=O)OCC(=O)[C@@]1(OC(C)=O)[C@@H](C)C[C@H]2[C@@H]3C[C@H](F)C4=CC(=O)C=C[C@]4(C)[C@@]3(F)[C@@H](O)C[C@@]21C`, the activation is 5.08%.
As to `COC(=O)[C@@H]1[C@H]2C[C@@H]3c4[nH]c5ccccc5c4CCN3C[C@@H]2CC[C@@H]1O`, the activation was 21.4%.
For `O=C(N[C@H](CO)[C@H](O)c1ccc([N+](=O)[O-])cc1)C(Cl)Cl`, the activation is 15.3% and -2.04%.
Turning to `CCCCOC(=O)CCCCCCCCC(=O)OCCCC`, the activation is -7.53%.
Same read-out and setting: to `CC[C@]12CCCN3CCc4c(n(c5ccccc45)[C@@](O)(C(=O)OC)C1)[C@@H]32` belongs 5.02%; to `C[C@@H](c1ncncc1F)C(O)(Cn1cncn1)c1ccc(F)cc1F` (stereo not given in full), -2.82%; to `Cc1ccccc1N=Nc1ccc(N=Nc2c(O)ccc3ccccc23)c(C)c1`, -17.5%.
As to `CC(=O)N(CC(O)CN(C(C)=O)c1c(I)c(C(=O)NCC(O)CO)c(I)c(C(=O)NCC(O)CO)c1I)c1c(I)c(C(=O)NCC(O)CO)c(I)c(C(=O)NCC(O)CO)c1I` (stereo not given), the activation was -16.7%.
With `CC(C)(O)Cn1c(NC(=O)c2ccc(-c3cn[nH]c3)s2)nc2cc(CN3CCOCC3)ccc21`, the Potency was 3.85 µM (active).
For `CC(C)CCOC(=O)c1ccc(N(C)C)cc1`, the activation is 6.69%.
With `Cc1ccccc1OCC(O)CO` (stereo not given), the activation was 13%.
On to `CC(=O)OC[C@H]1O[C@@H](OC(C)=O)[C@H](OC(C)=O)[C@@H]1OC(C)=O`, for which the activation was 28.8%.
For `Cc1cccc(Nc2ccncc2S(=O)(=O)NC(=O)NC(C)C)c1`, the activation is 14.1% and -1.67%.
On to `C[n+]1ccccc1/C=N/O`, for which the activation was 15.3%.
Take `COc1ccc(S(=O)(=O)ON=C2C=C(C)C(=O)C(C)=C2)cc1`: the Potency was 34.3 µM (active).
As to `CC(C)n1c(/C=C/[C@@H](O)C[C@@H](O)CC(=O)O)c(-c2ccc(F)cc2)c2ccccc21`, the activation was -1.69%.
With `CS(=O)(=O)c1ccc(-c2cn3ccccc3n2)cc1`, the activation was -26.8%.
Same read-out and setting: with `CCCCCCCC(=O)OCC(O)CO` (stereo not given) the figure was -14.2%.
Take `Cc1ccc(N)cc1O`: the Potency was 28.2 µM (active).
Regarding `CC=C(C)C(=O)O[C@H]1C(C)=C[C@]23C(=O)[C@@H](C=C(CO)[C@@H](O)[C@]12O)[C@H]1[C@@H](C[C@H]3C)C1(C)C`, the activation is 20.2%.
